Molecules are shown by their SMILES. For part of these data: Measured potencies and affinities stand elsewhere.

Design in all cases: scale not given: direction of the effect not stated beside the values
The target in test [1] is Protein translocase subunit SecA (Escherichia coli (strain K12)) (UniProt P10408). Put plainly: Assay to Identify E. coli SecA ATPase Inhibitors. In kind it is functional. As to conditions: 30 µM.
The target in test [2] is T1, Ubiquitin-activating enzyme e1, putative (Leishmania donovani (strain BPK282A1)) (UniProt E9BSI1).
T1 sequence (whole entry): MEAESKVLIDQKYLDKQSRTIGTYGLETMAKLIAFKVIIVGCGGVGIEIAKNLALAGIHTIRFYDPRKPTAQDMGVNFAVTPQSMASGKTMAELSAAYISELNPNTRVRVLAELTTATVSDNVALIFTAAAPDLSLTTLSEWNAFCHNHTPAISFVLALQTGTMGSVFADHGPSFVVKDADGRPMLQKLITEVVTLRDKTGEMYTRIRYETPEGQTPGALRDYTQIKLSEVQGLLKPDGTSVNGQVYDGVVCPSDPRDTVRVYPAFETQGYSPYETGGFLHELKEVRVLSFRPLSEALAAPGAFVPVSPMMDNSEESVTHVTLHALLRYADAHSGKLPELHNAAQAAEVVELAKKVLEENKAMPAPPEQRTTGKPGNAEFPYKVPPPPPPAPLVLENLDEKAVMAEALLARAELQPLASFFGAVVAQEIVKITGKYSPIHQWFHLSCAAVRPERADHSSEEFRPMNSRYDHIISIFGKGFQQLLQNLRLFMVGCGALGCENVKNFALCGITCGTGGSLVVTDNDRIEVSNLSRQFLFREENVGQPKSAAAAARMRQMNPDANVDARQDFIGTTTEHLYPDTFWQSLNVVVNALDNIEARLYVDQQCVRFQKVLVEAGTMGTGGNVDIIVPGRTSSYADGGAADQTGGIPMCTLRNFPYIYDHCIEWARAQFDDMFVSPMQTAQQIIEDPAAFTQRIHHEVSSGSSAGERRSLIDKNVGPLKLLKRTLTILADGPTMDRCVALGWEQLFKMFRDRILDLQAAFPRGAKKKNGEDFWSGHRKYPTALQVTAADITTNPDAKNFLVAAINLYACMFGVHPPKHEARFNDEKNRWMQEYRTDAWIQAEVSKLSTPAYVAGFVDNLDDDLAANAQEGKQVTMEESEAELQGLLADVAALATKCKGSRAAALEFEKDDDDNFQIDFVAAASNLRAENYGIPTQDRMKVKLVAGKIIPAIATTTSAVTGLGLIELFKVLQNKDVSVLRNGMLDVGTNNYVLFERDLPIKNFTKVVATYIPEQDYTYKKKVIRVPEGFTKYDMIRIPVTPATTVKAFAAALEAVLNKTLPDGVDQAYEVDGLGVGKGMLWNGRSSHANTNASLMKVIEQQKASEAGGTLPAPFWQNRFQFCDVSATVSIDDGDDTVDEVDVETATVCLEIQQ
Put plainly: Leishmania donovani Ubiquitin Activating Enzyme (LdE1). The format is functional. The conditions noted are these: 30 µM.

The target in test [3] is T2, Aspartate--tRNA(Asp/Asn) ligase (Mycobacterium tuberculosis (strain ATCC 25618 / H37Rv)) (UniProt P9WFW3). Further: in the data most compounds retested in dose-response had high values.
T2 sequence (whole entry): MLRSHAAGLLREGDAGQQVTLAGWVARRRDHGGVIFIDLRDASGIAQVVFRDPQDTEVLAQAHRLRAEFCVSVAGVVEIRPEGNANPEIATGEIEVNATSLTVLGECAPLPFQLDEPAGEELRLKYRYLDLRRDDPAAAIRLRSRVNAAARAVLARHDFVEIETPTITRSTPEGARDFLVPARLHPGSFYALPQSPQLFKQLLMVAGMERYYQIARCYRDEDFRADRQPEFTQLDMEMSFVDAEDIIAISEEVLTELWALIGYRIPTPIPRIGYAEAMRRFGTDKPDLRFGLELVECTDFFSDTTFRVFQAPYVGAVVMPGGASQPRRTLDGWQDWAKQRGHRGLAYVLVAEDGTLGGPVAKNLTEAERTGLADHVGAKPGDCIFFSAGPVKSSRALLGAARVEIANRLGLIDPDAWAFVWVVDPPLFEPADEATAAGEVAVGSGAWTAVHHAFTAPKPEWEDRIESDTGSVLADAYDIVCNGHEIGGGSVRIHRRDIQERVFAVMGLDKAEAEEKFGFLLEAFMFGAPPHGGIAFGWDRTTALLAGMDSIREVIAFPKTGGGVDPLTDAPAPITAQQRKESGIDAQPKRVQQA
Put plainly: Assay for Asp RNA synthetase-1 from Mycobacterium tuberculosis. In kind it is functional. As to conditions: 30 µM.

The target of test [4] is Sialic acid-binding Ig-like lectin 9 (Homo sapiens) (UniProt Q9Y336). Put plainly: Hs-Siglec9 ALPHAscreen SOP 20170721. The conditions noted are these: 10 µM.
Chain of Sialic acid-binding Ig-like lectin 9 (Homo sapiens) (Q9Y336 whole entry): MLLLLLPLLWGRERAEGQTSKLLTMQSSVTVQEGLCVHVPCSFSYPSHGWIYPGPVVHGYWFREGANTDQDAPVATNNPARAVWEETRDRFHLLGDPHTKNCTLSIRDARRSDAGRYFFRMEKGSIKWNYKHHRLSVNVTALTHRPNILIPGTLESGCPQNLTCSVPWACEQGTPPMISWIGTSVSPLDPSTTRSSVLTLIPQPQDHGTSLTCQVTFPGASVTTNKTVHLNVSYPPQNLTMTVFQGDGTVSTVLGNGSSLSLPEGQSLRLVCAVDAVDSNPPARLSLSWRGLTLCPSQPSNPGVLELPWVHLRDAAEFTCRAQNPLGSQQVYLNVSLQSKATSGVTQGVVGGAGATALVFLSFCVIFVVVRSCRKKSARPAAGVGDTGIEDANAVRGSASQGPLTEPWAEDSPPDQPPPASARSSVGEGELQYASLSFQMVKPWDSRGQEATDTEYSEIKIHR
The next test relates to Trypanosoma cruzi. Put plainly: Trypanosoma cruzi phosphomannomutase and mannose-1-phosphate guanylyltransferase assay. The conditions noted are these: 10 µM. In kind it is functional.
The target in test [5] is T3, Arginase-2, mitochondrial (Homo sapiens) (UniProt P78540).
T3 sequence (whole entry): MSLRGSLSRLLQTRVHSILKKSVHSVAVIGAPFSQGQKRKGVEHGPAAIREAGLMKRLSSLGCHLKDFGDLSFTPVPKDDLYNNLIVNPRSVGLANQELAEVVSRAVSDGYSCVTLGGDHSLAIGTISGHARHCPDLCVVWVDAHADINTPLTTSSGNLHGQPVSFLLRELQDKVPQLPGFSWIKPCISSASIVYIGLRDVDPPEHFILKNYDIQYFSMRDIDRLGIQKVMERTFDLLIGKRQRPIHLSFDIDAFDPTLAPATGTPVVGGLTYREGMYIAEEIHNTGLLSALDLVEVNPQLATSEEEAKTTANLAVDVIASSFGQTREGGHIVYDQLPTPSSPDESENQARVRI
Put plainly: in vitro enzyme assay to detect the production of urea directly proportional to the activity of Arginase II. Further: in the data most compounds retested in dose-response had high values. In kind it is functional. As to conditions: 33.3 µM.

In test [6] the target is T4, Proteasome subunit beta (Trypanosoma cruzi) (UniProt O96673).
T4 sequence (whole entry): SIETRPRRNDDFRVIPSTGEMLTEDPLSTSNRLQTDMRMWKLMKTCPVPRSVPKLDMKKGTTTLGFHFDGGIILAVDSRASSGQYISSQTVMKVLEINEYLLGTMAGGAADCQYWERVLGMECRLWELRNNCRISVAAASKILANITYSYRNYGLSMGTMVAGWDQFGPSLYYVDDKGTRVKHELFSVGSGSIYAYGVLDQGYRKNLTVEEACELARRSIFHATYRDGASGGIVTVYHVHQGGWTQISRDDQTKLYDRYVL
Put plainly: Trypanosoma cruzi proteasome chymotrypsin-like activity (TcProtChymo) assay. Further: in the data most compounds retested in dose-response had high values. In kind it is functional. As to conditions: 9.37 µM.

The species named for another test is Homo sapiens. Put plainly: To identify inhibition of the IFN signalling (Jak-Stat) pathway via expression of an eGFP reporter gene under the control of an IFN-stimulated response element (ISRE) containing MxA promoter. In kind it is functional. As to conditions: 30 µM.
Test [7] concerns the target Shiga toxin 2 (Escherichia coli O157:H7) (UniProt P09385+P09386). Put plainly: E. coli 0.157:H7 Shiga Toxin SOP - stx2 screening assay. As to conditions: 30 µM. In kind it is functional.
Test [8] concerns the target T5, Tyrosyl-tRNA synthetase, putative (Trypanosoma cruzi (strain CL Brener)) (UniProt Q4DSP6).
T5 sequence (whole entry): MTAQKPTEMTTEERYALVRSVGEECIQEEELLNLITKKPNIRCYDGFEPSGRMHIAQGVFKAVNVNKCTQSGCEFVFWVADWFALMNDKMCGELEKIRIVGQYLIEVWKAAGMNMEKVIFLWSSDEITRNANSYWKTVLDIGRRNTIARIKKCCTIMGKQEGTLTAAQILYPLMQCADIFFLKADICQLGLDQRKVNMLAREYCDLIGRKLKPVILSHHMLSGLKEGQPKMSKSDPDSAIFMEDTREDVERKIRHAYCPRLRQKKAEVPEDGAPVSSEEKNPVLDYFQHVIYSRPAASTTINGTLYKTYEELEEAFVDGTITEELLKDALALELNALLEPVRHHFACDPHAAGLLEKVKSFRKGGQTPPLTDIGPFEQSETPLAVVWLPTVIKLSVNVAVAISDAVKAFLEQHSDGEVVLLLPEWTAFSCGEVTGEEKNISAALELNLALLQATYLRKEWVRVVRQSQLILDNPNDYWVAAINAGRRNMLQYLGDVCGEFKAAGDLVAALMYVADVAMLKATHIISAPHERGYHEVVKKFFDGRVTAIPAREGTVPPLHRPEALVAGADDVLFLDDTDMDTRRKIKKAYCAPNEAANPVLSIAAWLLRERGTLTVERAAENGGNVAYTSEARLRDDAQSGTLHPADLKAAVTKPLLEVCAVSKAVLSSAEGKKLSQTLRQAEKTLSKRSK
Put plainly: Trypanosoma cruzi tyrosyl tRNA synthetase (TcYRS) _High Tyrosine SOP. Further: in the data most compounds retested in dose-response had high values. The format is functional. The conditions noted are these: 30 µM.

Test [9] deals with T5, Tyrosyl-tRNA synthetase, putative (Trypanosoma cruzi (strain CL Brener)). Put plainly: Trypanosoma cruzi tyrosyl tRNA synthetase (TcYRS) SOP. The format is functional. The conditions noted are these: 30 µM.
In test [10] the target is Chromo domain-containing protein 1 (Saccharomyces cerevisiae (strain ATCC 204508 / S288c) (Baker's yeast)) (UniProt P32657). Put plainly: ScCHD-1 Enzyme Inhibition Assay. Further: in the data most compounds retested in dose-response had high values. In kind it is functional. As to conditions: 30 µM.
Chain of Chromo domain-containing protein 1 (Saccharomyces cerevisiae (strain ATCC 204508 / S288c) (Baker's yeast)) (P32657 whole entry, the tested form may be a part): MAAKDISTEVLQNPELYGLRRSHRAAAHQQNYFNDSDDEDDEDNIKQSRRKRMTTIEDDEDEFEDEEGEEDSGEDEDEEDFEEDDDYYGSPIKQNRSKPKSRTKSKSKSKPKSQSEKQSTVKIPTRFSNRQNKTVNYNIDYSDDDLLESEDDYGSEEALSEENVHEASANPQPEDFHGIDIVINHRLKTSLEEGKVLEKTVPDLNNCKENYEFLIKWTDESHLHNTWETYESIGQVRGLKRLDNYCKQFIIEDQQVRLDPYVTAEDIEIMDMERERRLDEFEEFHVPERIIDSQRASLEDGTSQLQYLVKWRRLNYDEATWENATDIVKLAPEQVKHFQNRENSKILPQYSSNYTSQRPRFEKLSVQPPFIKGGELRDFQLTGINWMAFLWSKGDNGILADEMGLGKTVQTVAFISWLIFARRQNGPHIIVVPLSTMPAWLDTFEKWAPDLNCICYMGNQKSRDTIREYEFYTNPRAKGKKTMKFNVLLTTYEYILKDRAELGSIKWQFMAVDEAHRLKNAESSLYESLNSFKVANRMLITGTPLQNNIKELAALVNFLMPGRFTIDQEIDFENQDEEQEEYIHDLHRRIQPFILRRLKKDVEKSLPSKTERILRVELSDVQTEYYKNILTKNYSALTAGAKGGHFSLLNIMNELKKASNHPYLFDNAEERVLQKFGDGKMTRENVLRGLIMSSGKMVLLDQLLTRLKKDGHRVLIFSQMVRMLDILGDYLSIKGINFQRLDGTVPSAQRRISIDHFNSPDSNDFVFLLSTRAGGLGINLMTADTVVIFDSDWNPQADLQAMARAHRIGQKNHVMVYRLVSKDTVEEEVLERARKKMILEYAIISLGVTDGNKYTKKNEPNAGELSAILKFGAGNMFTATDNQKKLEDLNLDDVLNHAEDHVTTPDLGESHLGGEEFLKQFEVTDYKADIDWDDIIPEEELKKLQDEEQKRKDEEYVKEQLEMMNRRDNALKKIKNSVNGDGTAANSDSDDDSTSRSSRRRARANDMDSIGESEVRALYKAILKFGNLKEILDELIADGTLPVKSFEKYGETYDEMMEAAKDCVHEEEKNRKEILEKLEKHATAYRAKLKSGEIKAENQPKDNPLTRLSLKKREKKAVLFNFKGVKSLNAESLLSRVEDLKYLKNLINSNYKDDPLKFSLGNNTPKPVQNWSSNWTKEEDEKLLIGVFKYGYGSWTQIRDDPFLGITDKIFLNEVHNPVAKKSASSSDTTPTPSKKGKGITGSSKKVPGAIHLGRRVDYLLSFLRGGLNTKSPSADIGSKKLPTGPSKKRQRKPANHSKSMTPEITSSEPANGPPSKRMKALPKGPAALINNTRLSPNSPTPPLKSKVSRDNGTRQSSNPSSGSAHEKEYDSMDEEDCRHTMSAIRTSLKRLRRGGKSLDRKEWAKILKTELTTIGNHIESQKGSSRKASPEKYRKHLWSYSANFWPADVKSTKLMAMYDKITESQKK

Chain of Protein translocase subunit SecA (Escherichia coli (strain K12)) (P10408 whole entry): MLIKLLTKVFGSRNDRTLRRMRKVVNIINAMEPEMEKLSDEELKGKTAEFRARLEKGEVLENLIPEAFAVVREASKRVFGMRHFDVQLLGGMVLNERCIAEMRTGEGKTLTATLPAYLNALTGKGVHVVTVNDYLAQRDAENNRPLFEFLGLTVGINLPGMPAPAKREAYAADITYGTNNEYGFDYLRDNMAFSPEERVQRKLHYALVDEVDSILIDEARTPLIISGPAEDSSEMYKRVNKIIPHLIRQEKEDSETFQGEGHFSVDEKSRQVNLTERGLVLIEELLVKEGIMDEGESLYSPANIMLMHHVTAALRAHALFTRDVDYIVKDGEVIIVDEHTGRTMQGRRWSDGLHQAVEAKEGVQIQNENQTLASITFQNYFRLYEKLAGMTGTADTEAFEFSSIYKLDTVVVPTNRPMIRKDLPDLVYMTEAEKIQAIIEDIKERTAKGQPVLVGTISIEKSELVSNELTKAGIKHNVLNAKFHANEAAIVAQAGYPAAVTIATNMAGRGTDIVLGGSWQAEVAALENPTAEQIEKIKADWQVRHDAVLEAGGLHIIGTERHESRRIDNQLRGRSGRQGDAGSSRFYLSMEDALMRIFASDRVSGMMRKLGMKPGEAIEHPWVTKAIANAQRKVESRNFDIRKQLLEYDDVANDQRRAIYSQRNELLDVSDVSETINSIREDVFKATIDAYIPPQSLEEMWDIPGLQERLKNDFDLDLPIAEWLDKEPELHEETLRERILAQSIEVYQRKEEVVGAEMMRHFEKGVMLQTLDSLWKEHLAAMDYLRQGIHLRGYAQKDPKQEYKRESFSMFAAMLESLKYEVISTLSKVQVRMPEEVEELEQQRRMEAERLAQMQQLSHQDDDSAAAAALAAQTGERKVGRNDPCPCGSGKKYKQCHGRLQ

For the compound `Fc1cnc(N2CCCC3(CCN(Cc4ccsc4)C3)C2)nc1` (stereo not given), the Percent Effect in test [1] was -5.76%; in [2] it was 3.9%; in [3] it was 9.59%; in test [4] it was -1.26%; in the test on Trypanosoma cruzi, 3.02%; in [5], -5.26%. Further, the Percent Effect was 8.56% in test [6]; -2.16% in the test listed under Homo sapiens; -9.72% in test [7]; 6.84% in [8]; 7.69% in test [9]; 14.2% in test [10].
On to `CC(C)(C)n1cc(C(=O)NCCCn2ccnc2)c2cccnc21`, for which the Percent Effect is 3.93% in test [1]; 17.3% in test [2]; 6.13% in [3]; -8.62% in test [4]; 4.73% in the test with Trypanosoma cruzi; 1.77% in [5]. Moreover, the Percent Effect in test [6] was 19.1%; in the test listed under Homo sapiens, 29.9%; in test [7], -3.75%; in [8] it was 2.12%; in test [9] it was 15%; in test [10], -24.1%.
In the case of `COCCN1CCN(Cc2ccncc2)[C@H]2CS(=O)(=O)C[C@H]21`, the Percent Effect in test [1] was -10.2%; in test [2] it was 10.8%; in test [3], -1.29%; in [4], 17.6%; in the test with Trypanosoma cruzi, 6.3%; in [5] it was 16.4%. Moreover, the Percent Effect in [6] was 5.99%; in the test listed under Homo sapiens it was 6.91%; in [7], 11.1%; in [8], 4.79%; in test [9] it was 14.6%; in [10], -4.57%.
Turning to `O=C1CO[C@@H]2CN(Cc3cccs3)C[C@H]2N1Cc1ccncc1`, the Percent Effect in test [1] was -2.47%; in test [2], 14.3%; in test [3] it was 9.56%; in [4], -8.26%; in the test on Trypanosoma cruzi it was -2.63%; in test [5], 10.9%. For the same compound, the Percent Effect is 21.8% in test [6]; -2.63% in the test listed under Homo sapiens; -17.5% in test [7]; 12.1% in [8]; 10.3% in test [9]; 3.61% in [10].
On to `O=C(Cn1ccc2c(Cl)cccc21)N1CCC2(CC1)OCCO2`, for which the Percent Effect in [1] is -2.33%; in [2] it was 10.8%; in [3], 0.188%; in [4] it was 5.66%; with Trypanosoma cruzi it was 1.46%; in test [5] it was 49.3%. Moreover, the Percent Effect in test [6] is 11.8%; in the test filed under Homo sapiens, 12.8%; in [7] it was 1.14%; in [8] it was 4.79%; in [9], 19.5%; in test [10], -2.23%.

The values are drawn from ChEMBL document CHEMBL3988442, “University of Dundee, Small-Polar-MMV Screening Library” (2021).
